# Assay outcomes deposited in PubChem BioAssay by several laboratories.
# Shown are actives, neighbours in structure and some others; about 2.3% of the full set was active somewhere.
# Cardio protect – myocardial damage modulation in H9c2 cells; H9c2 cardiomyocytes, H2O2 injury protection, ATPLite, 2 h; protection from H2O2 cell death, % at 20 µM; actives 0.63% (n = 360,000);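 active means compounds giving at least 50% protection of heart cells from peroxide-induced death in the single-dose screen, raw or plate-pattern-corrected value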;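 further: 0% = DMSO wells with peroxide and 100% = DMSO wells without peroxide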
# FAS TE block – FAS thioesterase (human) inhibition; P49327; recombinant FAS-TE, OMFH fluorogenic substrate, fluorescence endpoint; inhibition, % at 15 µM; actives 0.67% (n = 360,000); AID 602261;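 active means compounds whose normalised, plate-corrected inhibition of enzyme fluorescence in the single-dose primary screen is 50% or more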;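 further: 0% = DMSO with enzyme and 100% = substrate without enzyme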
# Calpain2 inh – blocks pig calpain II enzyme activity; purified calpain II, fluorogenic peptide substrate, 30 min; inhibition, % at 16 µM; actives 0.37% (n = 220,000);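 active means inhibition above about 50%, limit read from the data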
# TAG inh – inhibitors of triacylglycerol accumulation | actives 0.66% (n = 230,000) | inhibition, % at 12.5 µM | AID 651582 | H9c2 cells, Nile Red lipid (TAG) fluorescence; cells loaded with 200 µM oleic acid;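 active means pattern-corrected inhibition of lipid staining of at least 50% with the nuclear-stain viability signal not falling by more than 50%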;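 further: 0% = DMSO wells and 100% = triacsin C control wells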
# aDG glyco act – increases alpha dystroglycan glycosylation; Pro5-aDG cells, alpha-DG glycosylation AlphaScreen (IIH6); 0% Pro5, 100% B10-LARGE cell signal; activation, % at 10 µM; actives 0.22% (n = 360,000); AID 624168;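 active means activation of at least 8% versus controls, or a plate z-score of at least 8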;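 further: Pro5 are CHO cells carrying HIG-tagged alpha-DG that lacks glycosylation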
# MIN6 prolif – induces beta-cell replication in MIN6 cells. MIN6 cells proliferation, ATPlite luminescence, 48 h; cells starved in 0.2% serum; 100% = growth in 10% serum. proliferation, % at 10 µM. AID 2380. actives 0.29% (n = 330,000);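 active means compounds whose signal lies at least 3.5 SD above the mean of all wells on their plate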;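 further: 0% = DMSO-treated cells in low-serum medium and 100% = 10% serum control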
# * hit, by the source's call; . = not tested or not shown.
SMILES,Cardio protect,FAS TE block,Calpain2 inh,TAG inh,aDG glyco act,MIN6 prolif
NC(=O)COC(=O)c1cc([N+](=O)[O-])ccc1NCCO,3,3,-3,-1,0,-3
CC(C)N1C(=O)S/C(=C/c2ccc3c(c2)n(C)c(=O)n3C)C1=O,63*,-5,-10,36,1,-3
Cc1cccc(NC(=O)CCC(=O)N/N=C/c2cc([N+](=O)[O-])ccc2O)c1,58*,39,31,.,0,0
Cn1c(=O)c2c(-c3ccccc3)n(-c3ccc(N)cc3)cc2n(C)c1=O,6,-2,.,.,0,.
Cc1ccccc1NC(=O)c1ccc(F)c(S(=O)(=O)N2CCN(c3ccccn3)CC2)c1,-15,18,-20,.,1,-1
CC1=CC(C)(C)N2C(=O)C3(NCCc4c3[nH]c3ccccc43)c3cc(C)cc1c32 (centres undefined),8,20,-7,68*,0,-5
CC(C)(C)c1cc(CCC(=O)N2CCNCC2)c(C(C)(C)C)cc1O,7,4,15,55*,0,-4
COc1ccccc1N1CCN(C(=O)c2ccc3nc(-c4ccco4)c(-c4ccco4)nc3c2)CC1,64*,13,-158,22,0,-2
COc1cnc(-c2ccccn2)nc1NC(C)C,28,-3,-17,-10,7.1*,-5
COc1cccc(C2=CC(c3ccc(OC)c(OC)c3)NC(=S)N2)c1 (centres undefined),.,.,59*,.,.,0
C=C(C)Cn1c(N(CCO)Cc2ccccc2)nc2c1c(=O)[nH]c(=O)n2C,9,-4,-39,-17,0,3
CN(Cc1ccccc1)C(=O)c1ccc(Nc2nc(C(N)Cc3ccc(C(F)(F)F)cc3)cs2)nc1 (centres undefined),-22,-22,.,11,0,.
O=C(Nc1nnc(C2CC2)s1)c1cc(-c2ccccc2)nn1-c1ccccc1,52*,18,-216,19,0,-3
O=C(O)CN1C(=O)/C(=C\c2cc(Br)ccc2OCc2ccc(Cl)cc2Cl)SC1=S,-5,86*,.,.,0,-5
COc1ccccc1Sc1nc(-c2ccccn2)ncc1OC,-6,-2,-3,-21,4,1
Cc1cccc(OCCn2nc(C(=O)O)c3ccccc3c2=O)c1,73*,-2,12,-39,0,0
O=c1c2ccccc2nc(/C=C/c2cc(Br)ccc2O)n1CCCO,50*,2,.,.,0,-4
CCN(CC)S(=O)(=O)c1ccc(OC)c(NC(=O)c2cc([N+](=O)[O-])ccc2N2CCOCC2)c1,11,29,.,-17,0,.
CCCc1ccc(O)c(N=Cc2cc(Br)cc(OCC)c2O)c1,71*,25,-41,-2,0,-6
O=C(NCc1ccccc1)C1CCCN(C(=O)NCc2ccccc2)C1 (centres undefined),1,-6,.,.,0,3
CC(=O)C(N=Nc1ccccc1)(Sc1nnc(-c2ccccc2)n1-c1ccccc1)C(C)=O,-6,30,-53,.,-1,-4
CCc1ccc(C(O)c2ncc(-c3ccc(Cl)cc3)[nH]2)cc1 (centres undefined),-27,8,.,-23,0,.
c1ccc(CCNc2ncnc3ccccc23)cc1,-9,1,26,-30,8.7*,-6
CC(C)(C)c1csc(NC(=O)c2ccccc2O)n1,-19,1,.,-17,0,-4
COc1ccc(NC(=O)C2C3C=CC4(O3)C2C(=O)N(CCCN2CCCC(C)C2)C4C(=O)NC2CCCCC2)cc1 (centres undefined),0,-1,.,.,0,0
COc1ccc(/C=C/C(=O)c2cc(Br)ccc2OC(=O)c2ccco2)cc1OC,10,-3,-7,.,0,-6
